Test results published in the supplement of paper PMC4840960.

These compounds were tested on E18 rat cortical neuron-glia co-culture (assay: fiber score / MBP score (myelination specific beyond OL differentiation) (ratio); higher = more myelination-specific MBP alignment). Conditions: 5 µM; treatment time: 8 days (DIV5-DIV13).
Outline: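 Papain-dissociated primary E18 rat cortical co-cultures, plated at 20,000 cells/well on poly-d-lysine/laminin 96-well plates, were exposed to library compounds at 1 or 5 µM in myelination medium between DIV5 and DIV13. Following fixation in 4 % paraformaldehyde, cultures were stained for MBP, Olig2 and DAPI, and four 10X fields per well were analysed in duplicate wells. Values are the ratio of fiber score (continuous MBP fiber length per Olig2+ nucleus) to MBP score (thresholded MBP area × intensity per Olig2+ nucleus).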

SMILES	fiber score / MBP score
O=S(=O)(O)CCS [Mesna]	0.877
Nc1ccc2cn[nH]c2c1 [6-Aminoindazole]	0.815
O=c1n(CCCN2CCN(c3cccc(Cl)c3)CC2)nc2ccccn12 [Trazodone]	0.5
CC(=O)OCC(=O)[C@@]1(O)CC[C@H]2[C@@H]3CCC4=CC(=O)C=C[C@]4(C)[C@H]3[C@@H](O)C[C@@]21C [Prednisolone acetate]	0.704
NC(=O)N1c2ccccc2C=Cc2ccccc21 [Carbamazepine]	0.902
COc1ccccc1OCCNCC(O)COc1cccc2[nH]c3ccccc3c12 (stereo not given) [Carvedilol]	0.794
CN(C)CCc1c[nH]c2ccc(C[C@H]3COC(=O)N3)cc12 [Zolmitriptan]	0.785
O=C(O[C@@H]1C[C@@H]2C[C@H]3C[C@H](C1)N2CC3=O)c1c[nH]c2ccccc12 [Dolasetron]	0.701
NC(=O)c1ncn([C@@H]2O[C@H](CO)[C@@H](O)[C@H]2O)n1 [Ribavirin]	1.03
CC1=C(/C=C/C(C)=C/C=C/C(C)=C\C(=O)O)C(C)(C)CCC1 [Isotretinoin]	0.414
NC[C@H]1CC[C@H](C(=O)Oc2ccc(CCC(=O)O)cc2)CC1 [Cetraxate]	0.791

What follows are compounds tested on E18 rat cortical neuron-glia co-culture (assay: myelination (MBP fiber length per Olig2+ nucleus), % of 1 µM DAPT response (DMSO = 0) (% of DAPT); higher = more myelination, active = 50 or more). Conditions: 1 µM; treatment time: 8 days (DIV5-DIV13).
Outline: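 Myelination, expressed as continuous straight MBP fiber length per Olig2+ nucleus, was normalised to 0.1 % DMSO as 0 and a 1 µM positive control as 100. The cultures were primary E18 rat cortical co-cultures dissociated with papain and plated at 20,000 cells/well on poly-d-lysine/laminin-coated 96-well plates. They received library compounds at 1 or 5 µM in myelination medium between DIV5 and DIV13. Analysis covered four 10X fields per well in duplicate wells after 4 % paraformaldehyde fixation and immunostaining for MBP and Olig2 with DAPI.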

SMILES	myelination
S=c1[nH]cnc2nc[nH]c12 [Mercaptopurine]	-32.7 (inactive)
CC(C)(C(=O)O)c1ccc(C(O)CCCN2CCC(C(O)(c3ccccc3)c3ccccc3)CC2)cc1 (stereo not given) [Fexofenadine]	0.24 (inactive)
CC1=C(C(=O)O)N2C(=O)[C@@H](NC(=O)[C@H](N)c3ccccc3)[C@H]2SC1 [Cephalexin]	-2.86 (inactive)
OCCN(CCO)c1nc(N2CCCCC2)c2nc(N(CCO)CCO)nc(N3CCCCC3)c2n1 [Dipyridamole]	3.14 (inactive)
CCC[C@@H]1C[C@@H](C(=O)N[C@@H]([C@H]2O[C@H](SC)[C@H](O)[C@@H](O)[C@H]2O)[C@@H](C)O)N(C)C1 [Lincomycin]	-22.9 (inactive)
CCOC(=O)[C@H](CCc1ccccc1)N[C@H]1CCc2ccccc2N(CC(=O)O)C1=O [Benazepril]	-15.3 (inactive)
Cn1c(NCCN(CCO)CCCc2ccc([N+](=O)[O-])cc2)cc(=O)n(C)c1=O [Nifekalant]	-9.01 (inactive)
COC(=O)C1=C(C)NC(C)=C(C(=O)OC(C)C)C1c1cccc2nonc12 (stereo not given) [Isradipine]	-16.2 (inactive)
C[C@](N)(Cc1ccc(O)c(O)c1)C(=O)O [Methyldopa]	22.3 (inactive)
CCCNCC(O)COc1ccccc1C(=O)CCc1ccccc1 (stereo not given) [Propafenone]	-1.52 (inactive)
CC(Oc1c(Cl)cccc1Cl)C1=NCCN1 (stereo not given) [lofexidine]	-15.8 (inactive)
C[C@@H]1O[C@@H](OC[C@H]2O[C@@H](Oc3c(-c4ccc(O)c(O)c4)oc4cc(O)cc(O)c4c3=O)[C@H](O)[C@@H](O)[C@@H]2O)[C@H](O)[C@H](O)[C@H]1O [Rutin]	-12 (inactive)
Cc1[nH]c(=O)c(C#N)cc1-c1ccncc1 [Milrinone]	-7.08 (inactive)
Cc1nc2ccccn2c(=O)c1CCN1CCC(C(=O)c2ccc(F)cc2)CC1 [Pirenperone]	-7.44 (inactive)
C[C@H]1[C@H](OC(=O)CCC(=O)O)O[C@@H]2O[C@@]3(C)CC[C@H]4[C@H](C)CC[C@@H]1[C@@]24OO3 [Artesunate]	-34.4 (inactive)
CCC1=C[C@@H]2CN(C1)Cc1c([nH]c3ccccc13)[C@@](C(=O)OC)(c1cc3c(cc1OC)N(C)[C@H]1[C@@](O)(C(=O)OC)[C@H](OC(C)=O)[C@]4(CC)C=CCN5CC[C@]31[C@@H]54)C2 [Vinorelbine]	-6.45 (inactive)
Nc1nc(N)c2nc(-c3ccccc3)c(N)nc2n1 [Triamterene]	68.5
CC(C)(C#N)c1cc(Cn2cncn2)cc(C(C)(C)C#N)c1 [Anastrozole]	-5.96 (inactive)
CC(=O)[C@H]1CC[C@H]2[C@@H]3CCC4=CC(=O)CC[C@]4(C)[C@H]3CC[C@]12C [Progesterone]	-31.5 (inactive)
N=C(N)N [Guanidine]	-7.42 (inactive)

SMILES	myelination
O=C1[C@H]2CCCC[C@H]2C(=O)N1CCCCN1CCN(c2nsc3ccccc23)CC1 [Perospirone]	-33.9 (inactive)
C#C[C@]1(O)CC[C@H]2[C@@H]3CCc4cc(OC)ccc4[C@H]3CC[C@@]21C [Mestranol]	-6.5 (inactive)
C[C@@H](c1ncncc1F)[C@](O)(Cn1cncn1)c1ccc(F)cc1F [Voriconazole]	-40.5 (inactive)
CC1(C)O[C@@H]2[C@@H](CO[C@@]3(COS(N)(=O)=O)OC(C)(C)O[C@@H]23)O1 [Topiramate]	-20.2 (inactive)
CN(C)[C@@H]1C(O)=C(C(N)=O)C(=O)[C@@]2(O)C(O)=C3C(=O)c4c(O)cccc4[C@@](C)(O)[C@H]3[C@H](O)[C@@H]12 [Oxytetracycline]	-5.3 (inactive)
Nc1nnc(-c2cccc(Cl)c2Cl)c(N)n1 [Lamotrigine]	-23.5 (inactive)
Oc1ccc(C2CNCCc3c2cc(O)c(O)c3Cl)cc1 (stereo not given) [Fenoldopam]	-10.8 (inactive)
CCCC1O[C@@H]2C[C@H]3[C@@H]4CCC5=CC(=O)C=C[C@]5(C)[C@H]4[C@@H](O)C[C@]3(C)[C@]2(C(=O)CO)O1 (stereo not given in full) [Budesonide]	3.65 (inactive)
O=S(=O)(O)CCS [Mesna]	1.33 (inactive)
Nc1ccc2cn[nH]c2c1 [6-Aminoindazole]	-12.7 (inactive)
O=c1n(CCCN2CCN(c3cccc(Cl)c3)CC2)nc2ccccn12 [Trazodone]	-42.9 (inactive)
CC(=O)OCC(=O)[C@@]1(O)CC[C@H]2[C@@H]3CCC4=CC(=O)C=C[C@]4(C)[C@H]3[C@@H](O)C[C@@]21C [Prednisolone acetate]	-5.64 (inactive)
NC(=O)N1c2ccccc2C=Cc2ccccc21 [Carbamazepine]	2.28 (inactive)
COc1ccccc1OCCNCC(O)COc1cccc2[nH]c3ccccc3c12 (stereo not given) [Carvedilol]	-38.4 (inactive)
CN(C)CCc1c[nH]c2ccc(C[C@H]3COC(=O)N3)cc12 [Zolmitriptan]	-9.2 (inactive)
O=C(O[C@@H]1C[C@@H]2C[C@H]3C[C@H](C1)N2CC3=O)c1c[nH]c2ccccc12 [Dolasetron]	-3.78 (inactive)
NC(=O)c1ncn([C@@H]2O[C@H](CO)[C@@H](O)[C@H]2O)n1 [Ribavirin]	3.44 (inactive)
CC1=C(/C=C/C(C)=C/C=C/C(C)=C\C(=O)O)C(C)(C)CCC1 [Isotretinoin]	-16.1 (inactive)
NC[C@H]1CC[C@H](C(=O)Oc2ccc(CCC(=O)O)cc2)CC1 [Cetraxate]	4.64 (inactive)
